Our source for the max response, Potency and outcome values is PubChem BioAssay (NCATS).

Where “and” joins values, the source holds several entries; their conditions need not be identical. Equal values may be shown once. Results filed as inconclusive are left out. Some compounds were tested as several samples or in several runs, with calls that do not always agree. Unmarked numbers belong to inactive results. Calls of active or inactive are those of the source. Calls follow the shape of the dose curve; as a rule, active = well fitted curve in the direction sought with a large enough effect; inconclusive = small, poorly fitted or top-dose-only effect, or another doubt; inactive = no such curve, though single readings can be large; an effect the other way counts as inactive or inconclusive.

Experiment [1] has as its system HEK293. In words: Cytotoxic Profiling of Annotated Libraries Using Quantitative High-Throughput Screening (AID 1296008). Also: nearly all actives have a fitted effect of over 60% in size. As to max response: % is scaled to controls: 0 for no effect and ±100 for the full control effect. The conditions noted are these: Five cell lines viability, CellTiter-Glo ATP luminescence, 48-72 h; max response: stronger effect = lower value. A digest of the protocol:
(§1)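 Cytotoxicity was measured as CellTiter-Glo ATP luminescence, read after 10 min at room temperature. Compound treatment of the cells lasted 48 or 72 hr at 37 degrees Celsius in a qHTS format.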

Experiment [2] concerns HaCat. The description is as above. The conditions noted are these: Five cell lines viability, CellTiter-Glo ATP luminescence, 48-72 h; max response: stronger effect = lower value. A digest of the protocol:
as §1
(In general: Cellular ATP, detected with luciferase, serves as a proxy for viable cell number.)

Experiment [3] has as its system KB-3-1. Described as above. The conditions noted are these: Five cell lines viability, CellTiter-Glo ATP luminescence, 48-72 h; max response: stronger effect = lower value. A digest of the protocol: as §1
Experiment [4] concerns NIH3T3. The description is as above. The conditions noted are these: Five cell lines viability, CellTiter-Glo ATP luminescence, 48-72 h; max response: stronger effect = lower value. A digest of the protocol: as §1
The subject of experiment [5] is MCC-13. The experiment is described as follows: qHTS assay to identify novel small-molecules to repurpose for Merkel cell carcinoma treatment (AID 1296009). Also: nearly all actives have a fitted effect of over 60% in size. The conditions noted are these: MCC and control cell lines, CellTiter-Glo viability, 72 h; series mostly up to 46 µM. An outline of the steps:
(§2)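 Cell viability measured by CellTiter-Glo following 72 hr compound treatment at 37 degree celsius, with NPC and MIPE libraries tested in 8- and 11-point concentration series.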
In general terms: Quantitative high-throughput screening tests each substance at several concentrations.

Experiment [6] concerns MCC-26. Described as above. The conditions noted are these: MCC and control cell lines, CellTiter-Glo viability, 72 h; series mostly up to 46 µM. An outline of the steps:
as §2

Experiment [7] concerns MKL-1. The description is as above. The conditions noted are these: MCC and control cell lines, CellTiter-Glo viability, 72 h; series mostly up to 46 µM. An outline of the steps: as §2
In experiment [8] the test system is MKL-2. The description is as above. The conditions noted are these: MCC and control cell lines, CellTiter-Glo viability, 72 h; series mostly up to 46 µM. An outline of the steps:
as §2

Experiment [9] relates to UISO. The experiment is described as above. The conditions noted are these: MCC and control cell lines, CellTiter-Glo viability, 72 h; series mostly up to 46 µM. A digest of the protocol: as §2
Experiment [10] concerns WaGa. Described as above. The conditions noted are these: MCC and control cell lines, CellTiter-Glo viability, 72 h; series mostly up to 46 µM. An outline of the steps:
as §2

In experiment [11] the test system is CRL-7250. In words: Cytotoxic Profiling of Annotated Libraries Using Quantitative High-Throughput Screening (AID 1296008). Also: nearly all actives have a fitted effect of over 60% in size. As to max response: % is scaled to controls: 0 for no effect and ±100 for the full control effect. The conditions noted are these: Five cell lines viability, CellTiter-Glo ATP luminescence, 48-72 h; max response: stronger effect = lower value. A digest of the protocol: as §1
Experiment [12] has as its system HACAT. The experiment is described as follows: qHTS assay to identify novel small-molecules to repurpose for Merkel cell carcinoma treatment (AID 1296009). Also: nearly all actives have a fitted effect of over 60% in size. The conditions noted are these: MCC and control cell lines, CellTiter-Glo viability, 72 h; at 44.8 µM (top of the series) unless noted. An outline of the steps:
as §2

In experiment [13] the test system is W2. The experiment is described as follows: qHTS profiling for inhibitors of Plasmodium falciparum proliferation (AID 504749). Also: nearly all actives have a fitted effect of over 60% in size. The conditions noted are these: P. falciparum in erythrocytes, SYBR Green DNA, 72 h; series mostly up to 28.7 µM. A digest of the protocol:
(§3)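 In a 72 h erythrocytic culture (37 C, humidified, 5% CO2) at 2.5% hematocrit and 0.3% starting parasitemia, compounds were tested; SYBR Green I in detergent lysis buffer stained parasite DNA overnight.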

Experiment [14] has as its system C33A. In words: Primary qHTS to identify gynecologic anti-cancer compounds using libraries of approved drugs and bioactive compounds (AID 1345084). Also: nearly all actives have a fitted effect of over 55% in size. The conditions noted are these: Gynecologic cancer cell panel viability, ATPlite luminescence, 48 h; series mostly up to 57.5 µM. A digest of the protocol: (§4)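 48 h compound exposure at 37 C, 5% CO2; five-point qHTS. ATPlite luminescence readout of cell ATP.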

The test system of experiment [15] is CASKI. The description is as above. The conditions noted are these: Gynecologic cancer cell panel viability, ATPlite luminescence, 48 h; series mostly up to 57.5 µM. An outline of the steps: as §4
For experiment [16], the system named is CAOV3. The description is as above. The conditions noted are these: Gynecologic cancer cell panel viability, ATPlite luminescence, 48 h; series mostly up to 57.5 µM. An outline of the steps:
as §4

In experiment [17] the test system is TAB113. The experiment is described as follows: qHTS profiling for inhibitors of Plasmodium falciparum proliferation (AID 504749). Also: nearly all actives have a fitted effect of over 60% in size. The conditions noted are these: P. falciparum in erythrocytes, SYBR Green DNA, 72 h; series mostly up to 28.7 µM. An outline of the steps:
as §3

The subject of experiment [18] is TAB165. The description is as above. The conditions noted are these: P. falciparum in erythrocytes, SYBR Green DNA, 72 h; series mostly up to 28.7 µM. A digest of the protocol: as §3
Potency is read from the fitted curve at half-maximal effect.

On to `CCc1ccc(C=C2SC(=S)NC2=O)cc1`, for which the max response in [1] is -22.6%; in [2] it was -1.5%; in experiment [3] it was -5.67%; in experiment [4], -14.4%. For the same molecule, the Potency entry in experiment [5], in experiment [6], in experiment [7], in [8], in [9] and in experiment [10] was “inactive” throughout.
As for `O=c1c(-c2ccc(O)cc2)coc2cc(OC3O[C@H](CO)[C@H](O)[C@H](O)[C@H]3O)cc(O)c12` (some centres not stated), the figures for the max response in experiment [11] and in experiment [2] were -31.9% and -51.1%, respectively. The Potency result in experiment [5], in experiment [6], in experiment [7], in [8] and in [10] was “inactive” in each case.
Regarding `COc1cc(N2CCC(N3CCN(C)CC3)CC2)ccc1Nc1ncnc(Nc2ccccc2S(=O)(=O)C(C)C)n1`, the Potency in experiment [1] was 14.6 µM (active); in [2], 7.31 µM (active); in experiment [3], 8.33 µM (active); in experiment [6] it was 11.8 µM (active). The Potency result in experiment [8] and in experiment [10] was “inactive” in each case.
As to `O=C(O)c1cc(O)c2c(c1)C(=O)c1cccc(O)c1C2=O`, the max response in experiment [1] is -16.6%; in [3] it was 0.608%; in [4] it was 0.522%. The outcome in experiment [2] was inactive. In [12], the outcome was “inactive [at 92 µM]”. Also, the Potency result in experiment [5], in [6], in experiment [7], in experiment [8] and in [10] was “inactive” each time.
`CC/C(=C(\c1ccccc1)c1ccc(OCCN(C)C)cc1)c1ccccc1`: the Potency in [13] is 13.5 µM (active); in experiment [8], 26.6 µM (active); in [9] it was 21.1 µM (active). Further, the max response was -3.24% in [11], -10.4% in [2] and -11% in experiment [3]. Also, the Potency result in experiment [14] and in [15] was “inactive” each time.
For the molecule `CC(C)C(=O)Nc1ncc(-c2cc(C(F)F)nn2-c2c(Cl)cccc2Cl)s1`, the max response in experiment [11] was -16.9%; in experiment [2], -19.8%. Moreover, the Potency result in experiment [7], in experiment [10], in experiment [14], in experiment [16] and in experiment [15] was “inactive” in each case.
`CC1(C)O[C@H]2C[C@@H]3[C@H]4CCC5=CC(=O)C=C[C@]5(C)[C@@]4(F)[C@@H](O)C[C@]3(C)[C@]2(C(=O)CO)O1`: the Potency entry in experiment [17], in experiment [18], in experiment [5] and in [9] was “inactive” in each case. Besides, the max response in [11] is -11.3%; in experiment [2] it was -12.9%; in [3] it was 1.25%. The Potency in [7] was 18.7 µM (active); in [10], 13.2 µM (active).
On to `Nc1ncnc2c1nc(Cl)n2[C@@H]1O[C@H](CO)[C@@H](O)[C@@H]1O`, for which the max response in experiment [1] was 0.527%. The Potency in experiment [2] was 14.8 µM (active); in [4], 26.4 µM (active). The Potency result in experiment [5] is “inactive”.
For the molecule `COc1ccc(-n2c(C)c([N+](=O)[O-])c3ccc(O)cc32)cc1`, the max response in experiment [1] was -7.19%; in experiment [2], -25.5%; in experiment [3], -1.9%; in experiment [4] it was 4.92%. Further, the Potency result in experiment [5], in [6], in [7], in [8], in experiment [9] and in experiment [10] was “inactive” each time.
As for `COc1cc2c(cc1OC)CN(CCc1ccc(NC(=O)c3cc(OC)c(OC)cc3NC(=O)c3cnc4ccccc4c3)cc1)CC2`, the Potency in [1] is 11.4 µM (active). Besides, the max response in experiment [1] is -20.5%; in experiment [2] it was -17.1%; in experiment [4] it was -16.8%. In addition, in [3], the molecule was called inactive. Moreover, the Potency entry in experiment [5], in experiment [6], in experiment [7], in experiment [8], in experiment [9] and in experiment [10] was “inactive” throughout.
In the case of `COC[C@@H](c1ccc(C(F)(F)F)cc1)N1CCN(C2(C)CCN(C(=O)c3c(C)ncnc3C)CC2)C[C@H]1C`, the max response in experiment [11] was -6.4%; in experiment [2], -0.948%; in experiment [3], 5.03%. In addition, the Potency result in [5], in experiment [6], in experiment [7], in experiment [8], in [9] and in [10] was “inactive” each time. For the same molecule, the Potency result in [14], in experiment [16] and in [15] was “inactive” in each case.
In the case of `Cc1cccc(Nc2nc(-c3ccncc3)cs2)c1`, the max response in experiment [11] was -0.257%. The molecule was classed as inactive in [2] and in [12]. The Potency in [4] is 11.8 µM (active) and 7.31 µM (active); in experiment [9], 0.935 µM (active). Also, the Potency result in [5], in experiment [6], in experiment [7], in [8], in [10] and in experiment [14] was “inactive” each time. Also, the Potency entry in [16] was “inactive”.
Consider `Cc1ccc(C(=O)Nc2cccc(C(F)(F)F)c2)cc1Nc1nc(-c2cccnc2)nc2c1cnn2C`, for which the Potency in [1] is 13.2 µM (active); in experiment [4], 9.35 µM (active). The max response in experiment [3] is -14.6%. Further, the Potency result in experiment [5], in [6], in experiment [7], in experiment [8] and in experiment [10] was “inactive” in each case.
As to `Clc1ccc(C(c2ccc(Cl)cc2)n2cc[n+](CC(OCc3ccc(Cl)cc3Cl)c3ccc(Cl)cc3Cl)c2)cc1` (configuration not stated), the Potency was 14.8 µM (active) in experiment [1], 18.7 µM (active) in experiment [3], 20.9 µM (active) in experiment [7] and 10.5 µM (active) in experiment [8]. Further, the Potency entry in experiment [5] is “inactive”.
Turning to `NC(=O)c1cccc2[nH]c(-c3ccc([C@H]4CCCN4)cc3F)nc12`, the max response in [3] was -3.95%; in experiment [4], 0.71%. Further, the Potency entry in experiment [5] and in [6] was “inactive” in each case. For the same molecule, the Potency in experiment [7] was 20.9 µM (active); in [8], 2.35 µM (active); in experiment [10], 20.9 µM (active); in [14], 17.8 µM (active); in experiment [16], 28.2 µM (active); in [15], 12.6 µM (active).
Consider `CC(C)=CC[C@@H](O)C1=CC(=O)c2c(O)ccc(O)c2C1=O`, for which the outcome in experiment [2] and in [12] was inactive. In addition, the max response was 6.3% in experiment [3] and 4.11% in experiment [4]. Moreover, the Potency result in experiment [5], in [6] and in [9] was “inactive” throughout. Moreover, the Potency was 20.9 µM (active) in experiment [8] and 23.5 µM (active) in experiment [10].
With `CC[C@@H]1C=C(C)C[C@H](C)C[C@H](OC)[C@H]2O[C@@](O)(C(=O)C(=O)N3CCCC[C@@H]3C(=O)O[C@H](C(C)=C[C@@H]3CC[C@H](Cl)[C@H](OC)C3)[C@H](C)[C@@H](O)CC1=O)[C@H](C)C[C@H]2OC`, the Potency in experiment [1] was 16.6 µM (active). The outcome in [3] was inactive. Besides, in experiment [4], the max response is -7.01%. For the same molecule, the Potency result in experiment [5] is “inactive”.
